We go through 101 compounds from PubChem BioAssay AID777 (Sanford-Burnham Center for Chemical Genomics, 2007).

Among all 96,000 compounds or so, about 19,000 (20%) were called active. The list is a sample of the results. A number with no mark means an inactive call.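 How the source made its calls: active means blocking of liver enzyme CYP2C9 beyond about 50% at 5 µM (limit read from the data); inactive means the rest.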

The target of the assay is Cytochrome P450 2C9 (Homo sapiens) (UniProt P11712). As to the kind of experiment: blockers of cytochrome P450 2C9 activity – biochemical, luminescence, ADME assay, primary screen (AID 777). Particulars: CYP2C9 Supersomes, luciferin-H conversion, at 5 µM, hits give high values.
Cytochrome P450 2C9 (Homo sapiens), sequence (P11712 whole entry, looked up): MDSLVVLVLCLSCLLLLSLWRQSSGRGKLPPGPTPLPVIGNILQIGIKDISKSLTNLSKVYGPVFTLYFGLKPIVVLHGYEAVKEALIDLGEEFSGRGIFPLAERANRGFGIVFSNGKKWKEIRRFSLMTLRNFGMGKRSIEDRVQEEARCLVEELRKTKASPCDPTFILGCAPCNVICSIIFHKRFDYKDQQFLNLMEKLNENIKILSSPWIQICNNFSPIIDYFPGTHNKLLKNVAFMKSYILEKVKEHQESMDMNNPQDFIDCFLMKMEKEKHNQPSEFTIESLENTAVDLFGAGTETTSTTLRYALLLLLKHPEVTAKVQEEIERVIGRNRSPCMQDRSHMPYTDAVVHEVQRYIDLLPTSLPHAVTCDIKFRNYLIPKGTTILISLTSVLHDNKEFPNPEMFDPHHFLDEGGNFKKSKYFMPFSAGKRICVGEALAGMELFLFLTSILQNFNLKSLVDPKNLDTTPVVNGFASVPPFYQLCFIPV
On to `C/C(=N\O)C1(C)N(O)C(C)(C)C(c2ccc(Br)cc2)=[N+]1[O-]` (stereo unspecified), for which the inhibition – broadly, the drop in the measured response relative to a control, in per cent – is -4.6%.
Turning to `CCC(=O)Oc1cccc(C(=O)Nc2ccc(-c3nnc(-c4ccco4)o3)cc2)c1`, the inhibition is 53.3% (active).
As for `O=C(CCN1C(=O)c2ccccc2C1=O)NCCN1CCOCC1`, the figure is -18.8%; as for `COC(=O)c1ccc(Cc2ccccc2)o1`, -29.6%; as for `O=S(=O)(N/N=C\c1cccn1-c1ccccc1)c1ccc2ccccc2c1`, -71.5%.
As for `C=C(C)Cn1c(C)cc(C)c(S(=O)(=O)c2ccccc2C)c1=O`, the figure is 36.5%; as for `Cc1cc(Cl)ccc1N1C(=O)CC(SCCC(=O)O)C1=O` (stereo unspecified), 35.2%.
As to `CC(C)C(=O)NC(=S)Nc1ccccc1F`, the inhibition was 20.1%.
As for `Cc1nnc(SCC(=O)NCCOc2ccc(Cl)cc2)n1-c1ccccc1`, the figure is 37.2%; as for `C1=C(CCNc2ncnc3c2cnn3-c2ccccc2)CCCC1`, 62% (active); as for `COc1ccccc1OCCOc1ccc(/C=N/n2cnnc2)cc1`, 44.5%.
As for `CS(=O)(=O)N(CC(=O)N1CCN(Cc2ccc3c(c2)OCO3)CC1)c1ccc2c(c1)OCO2`, the figure is 7.2%; as for `Cc1cc(C(=O)OCC(=O)NCc2ccco2)c(C)n1-c1ccccc1`, 42.1%; as for `Cc1ccc(NC(=O)COc2ccc(-n3ccnc3)cc2)cc1Cl`, 95% (active).
As for `C/C(N)=C(\C#N)C(=O)NCCc1ccccn1`, the figure is -7.1%; as for `Cc1ccsc1C(=O)OCC(=O)c1cc2ccccc2o1`, -30.4%; as for `COCCN(CC(=O)Nc1ccccc1C)S(=O)(=O)c1ccc(S(=O)(=O)N2CCCC2)cc1`, 16.5%.
Consider `Cc1ccc(Oc2ccc3c(c2)C(=O)N(c2cccc4cccnc24)C3=O)cc1`, for which the inhibition is -11.5%.
As for `Cc1no[n+]([O-])c1COc1ccccc1/C=C1\NC(=S)NC1=O`, the figure is 30.2%; as for `O=C(Nc1ccccc1N1CCN(C(=O)c2ccccc2)CC1)c1ccc2c(c1)OCO2`, 83.3% (active).
As for `Cc1ccc(C2CC2C(=O)NN)cc1` (stereo unspecified), the figure is 15.8%.
As for `CSc1ncccc1C(=O)OCC(=O)N1CCOCC1`, the figure is -8%; as for `Cn1c(=NC(=O)c2ccco2)sc2cccc(F)c21`, 1%.
As to `CCNC(=S)N1CCN(C(=O)c2ccco2)CC1`, the inhibition is 1.2%.
As for `OC(COc1ccc2c(c1)CCC2)CN1CCN(c2cccc(Cl)c2)CC1` (stereo unspecified), the figure is -14.4%; as for `C=CCn1c(CC(=O)Nc2cccc(OC)c2)nnc1SCC(=O)NC1CCCCC1`, 10%.
As for `Cc1ccc(S(=O)(=O)N2CC(=O)Nc3ccccc32)cc1C`, the figure is -50.4%; as for `CCOC(=O)CSc1nnc(NC(=O)c2cccc(S(=O)(=O)N3CCCC3)c2)s1`, 14.4%; as for `CCOC(=O)CSC1=C(C#N)C(c2ccco2)C(C(=O)OCc2ccccc2)=C(C)N1` (stereo unspecified), 95.5% (active).
As for `O=S(=O)(c1cccc(S(=O)(=O)N2CCC(n3nnc4ccccc43)CC2)c1)N1CCCCC1`, the figure is 88.3% (active); as for `C=CCN(N=Nc1cccc([N+](=O)[O-])c1)c1cccc([N+](=O)[O-])c1`, 46.4%; as for `Cn1c2ccccc2c2c(C(=O)N3CCN(c4ccc(F)cc4)CC3)cn(C3CCCC3)c(=O)c21`, 89.6% (active).
`CCN1C(=O)/C(=C2/Sc3ccccc3N2CCCS(=O)(=O)O)SC1=S`: the inhibition was 7%.
As for `CCCCC(=O)N/N=C(\C)CC(=O)Nc1cc(Cl)ccc1OC`, the figure is -51.9%.
As for `O=C(O)CN(Cc1ccco1)S(=O)(=O)c1ccccc1`, the figure is -2.7%.
As for `CCCCNC(=O)c1onc(CSc2cccc(OC)c2)c1C(=O)O`, the figure is 82.5% (active); as for `COc1ccccc1NC1=NC(c2ccc(Cl)cc2)N=C(N)N1` (stereo unspecified), -7.5%; as for `COc1ccc(CCn2c(-c3ccco3)nc3nc4ccccc4nc32)cc1OC`, 34.7%.
On to `COc1cccc(-c2nnc(SCCOc3ccc4c(C)cc(=O)oc4c3)o2)c1`, for which the inhibition was 42.3%.
As for `CC1CCCC(NC(=O)CN2CCN(Cc3ccc(Cl)cc3)C2=O)C1C` (stereo unspecified), the figure is 15.9%.
As for `N#CCCN1CCN(S(=O)(=O)c2ccc(S(=O)(=O)NC3CCCCC3)cc2)CC1`, the figure is 58% (active); as for `COc1ccc(NC(=O)CC2COc3ccccc3O2)c(OC)c1` (stereo unspecified), 5.9%.
As for `O=C(CSc1nnc(-c2c[nH]c3ccccc23)o1)c1ccccc1`, the figure is 18.1%.
For `COc1ccc(S(=O)(=O)N(CCCN2CCCC2=O)Cc2cc3c(C)ccc(C)c3[nH]c2=O)cc1`, the inhibition is 85.6% (active).
As for `COc1ccc(CNC(=O)c2c(C)cc(=O)oc2C)cc1OC`, the figure is 32.7%.
As for `CCOC(=O)c1ccc(N2C(=O)CC(Sc3nc(O)c(CC)c(=O)[nH]3)C2=O)cc1` (stereo unspecified), the figure is 26.2%; as for `COCc1cc(C)nc2sc3c(=O)n(-c4cccc5ccccc45)nnc3c12`, 26.8%.
As for `CC(C)COC(=O)C1C2C=CC3(CN(C(C)c4ccc(Br)cc4)C(=O)C13)O2` (stereo unspecified), the figure is 9.2%; as for `CCC(C)(C(=O)NC1CCCCC1)N(C)C(=O)c1ccc2c(c1)OCO2` (stereo unspecified), -1.7%; as for `Cn1c(CC(=O)Nc2ccccc2)nnc1SCC(=O)c1ccccc1`, 76.5% (active).
For `CCCCC(=O)Nc1ccc2c(c1)C(=O)NC2=O`, the inhibition was 14%.
As for `COC(=O)c1c(-c2ccc(C)cc2)csc1N`, the figure is 31.9%; as for `Cn1nnnc1SCC(=O)Nc1ccccc1C(=O)NC1CC1`, 10.7%.
As for `Cn1c(=O)c2c(nc(NCCc3ccccc3)n2Cc2ccccc2)n(C)c1=O`, the figure is 5.6%; as for `O=C(Nc1nnc(SCc2ccc(Cl)cc2Cl)s1)C1COc2ccccc2O1` (stereo unspecified), 67.2% (active).
For the compound `Cc1ccc(NC2=NC(c3ccccc3)n3c(nc(C)cc3=O)N2)cc1` (stereo unspecified), the inhibition is 35.5%.
As for `Cc1cccc(-c2noc(-c3ccc(F)cc3)n2)c1`, the figure is 8.5%.
As for `CCOC(=O)Cc1csc(NC(=O)CN(C)S(=O)(=O)c2ccc3c(c2)CCC(=O)N3)n1`, the figure is 65.5% (active).
On to `Oc1ccccc1/C=N/n1c(-c2cccs2)n[nH]c1=S`, for which the inhibition was 0.5%.
As for `Cc1cccc2cc(CN(Cc3ccc4c(c3)OCO4)Cc3nnnn3C3CCCC3)c(=O)[nH]c12`, the figure is 38.4%; as for `O=C(CN1CCOCC1)Nc1c2c(nc3c1CCC3)CCC2`, -11.6%.
As for `O=C(Nc1cc2c3c(c1)C1CCCC1CN3CC1CCCC21)c1ccc([N+](=O)[O-])cc1` (stereo unspecified), the inhibition was 96.3% (active).
As for `CCN(CC)S(=O)(=O)c1ccc2[nH]cc(C(=O)NCCc3ccccc3)c(=O)c2c1`, the figure is 22.4%; as for `Cc1ccc(-c2noc(CSc3nnc(-c4cccs4)n3C)n2)cc1`, 13%.
As for `CCOC(=O)N1CCN(CC(=O)c2ccc3c(c2)CCN3)CC1`, the figure is -1.9%; as for `CC(C)(C)n1nnnc1C(c1ccc(F)cc1)N1CCN(Cc2ccc3c(c2)OCO3)CC1` (stereo unspecified), 30.9%; as for `CC1(C)C/C(=C(/C#N)C(N)=O)CCO1`, -18.3%.
As for `Cc1nc(C)c(C(=O)Nc2cccc(C)c2C)o1`, the inhibition was 1.2%.
As for `Cc1nc2ccc(NC(=O)N3CCC(c4ccccc4)C3)cc2nc1C` (stereo unspecified), the figure is 51.4% (active); as for `CCCOc1ccc(CN(CCO)CCO)cc1C(=O)OC`, 10.6%.
On to `COCc1cc(C(C)=O)ccc1OC`, for which the inhibition was -37.2%.
As for `COC(=O)CN1C(C)=Nc2ccc(Br)cc2C1c1ccccc1` (stereo unspecified), the figure is -8.5%; as for `COc1cccc(CNc2nc3nc4c(c(=O)n3[nH]2)CCC4)c1`, 15.1%.
`CCOC(=O)c1cccc(NC(=O)C2CCCN(S(=O)(=O)c3cnc[nH]3)C2)c1` (stereo unspecified): the inhibition was 95.6% (active).
As for `CSc1nc2ccccc2cc1/C=C(\C#N)c1ccc(Cl)cc1Cl`, the figure is 7.6%; as for `CS(=O)(=O)c1ccc2nc(NC(=O)C3CCCCC3)sc2c1`, 7.3%.
`Nc1nnc(SCCN2C(=O)c3ccccc3S2(=O)=O)s1`: the inhibition was -0.2%.
`COc1ccccc1N1CCN(C(=O)c2cc(-c3ccc(Br)cc3)on2)CC1`: the inhibition is -12%.
As for `Cc1nc2c(c(=O)n1Cc1ccco1)c1nc3ccccc3nc1n2Cc1ccccc1`, the figure is 61.7% (active).
As for `CCCOC(=O)Cc1c(O)c2ccccc2[nH]c1=O`, the figure is -19.5%; as for `CC(Cc1cccs1)NC(=O)NC1CCCCC1` (stereo unspecified), 12.2%; as for `CSCCC(NC(=O)C1CCC(C)CC1)C(=O)NCc1ccco1` (stereo unspecified), 10.7%.
As for `O=C(c1ccc(F)cc1)c1c[nH]c(C(=O)NCc2cccnc2)c1`, the figure is 45.9%.
In the case of `CCOc1ccc(NC(=O)N2CCN(CC)CC2)cc1`, the inhibition is -0.2%.
As for `O=c1[nH][nH]c(C(F)(F)F)c1C=NCc1ccccc1Cl`, the figure is 55.5% (active).
Regarding `CCCn1c(SCC(N)=O)nnc1C(C)C`, the inhibition was -8%.
As for `COC(=O)c1ccc(Oc2nc(Nc3ccc(F)cc3)nc(N3CCCC3)n2)cc1`, the figure is 31.9%; as for `O=S(=O)(CCc1nc2ccccc2o1)c1ccc(Cl)cc1`, -2.3%; as for `c1cc(-n2cnnn2)ccc1NC1=NCCC1`, -26.8%.
As for `CCCOP(=O)(c1ccc(N(C)C)cc1)C(O)c1cc(OC)c(OC)c(OC)c1` (stereo unspecified), the figure is -3.1%; as for `COc1ccc(C(F)(F)F)cc1N/C=C\c1nnnn1-c1ccc(C)cc1`, 44.6%; as for `Cc1cc(C)c2nc(SCCC#N)nc(C)c2c1`, -19.9%.
In the case of `O=C(c1ccco1)N1CCN(C(=O)C2CC(c3ccc(F)cc3)=NO2)CC1` (stereo unspecified), the inhibition was 5.7%.
As for `COc1ccc(-n2nnnc2SCc2nc(N)nc(N3CCOCC3)n2)cc1`, the figure is 35.6%; as for `CC(C)(C)c1csc(NC2=NS(=O)(=O)c3ccccc32)n1`, 17.4%; as for `CCN1CCN(C(=O)c2cc3cc4ccc(OC)cc4nc3s2)CC1`, -5.1%.
As for `CCC(=O)Nc1ccc(C(=O)Nc2cc(C)on2)cc1`, the figure is 8.5%; as for `c1ccc(-c2ccnc3nc(-n4cccc4)nn23)cc1`, 6.8%; as for `COCCNC(=O)C(c1ccc(C)o1)N(Cc1ccccc1)C(=O)Cn1nnc2ccccc21` (stereo unspecified), 16.2%.
Consider `Cc1cccc(NC(=O)c2sc3nc4c(c(-c5ccco5)c3c2N)CCC4)c1`, for which the inhibition is 17.9%.
As for `Cc1cc(C)c(C#N)c(SCc2[nH]nc3c2C(c2ccccc2)C(C#N)=C(N)O3)n1` (stereo unspecified), the figure is 18.4%.
